Screening results: PubChem, National Center for Advancing Translational Sciences (NCATS)
This is a sample that favours compounds with a hit; in the whole collection about 6.2% have one here.
Marburg entry inh: inhibitors of Marburg virus binding or cell entry; Marburg virus pseudotyped entry inhibition, cell reporter; Potency, µM (series often up to 37.8 µM), inactives show top-dose activity change, negative = inhibition, most hits filed as inhibitors; hit rate 1.8% among 300,000; calls by dose curve; tested in HEK293 cells; further: potency means the concentration at half of the fitted maximal effect
FMDV antiviral: blocks foot and mouth disease virus; hit rate 1.2% among 410,000; FMDV antiviral cell-based qHTS; AID 1159524; Potency, µM (titrated, usually from 57.9 µM), for the others: at the top dose activity change, negative = inhibition, usual class: inhibitors; calls by dose curve; tested in HEK293T cells; further: read-out not given here; potency means the concentration at half of the fitted maximal effect; nearly all actives have a fitted effect of over 45% in size
HCMV antiviral: blocks human cytomegalovirus replication. HFF cells, HCMV-luciferase reporter, 72 h; hits give low values. activity change, negative = inhibition, % at 57.5 µM. hit rate 4.5% among 410,000. AID 1259415; in the data active means activity change below about -60%; inconclusive means no clear call, values can overlap the other calls; inactive means above about -39%
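Cell-based, HFFs, 1000 cells/well, 16 h 37C; cpds in DMSO + HCMV-luc, MOI 1 PFU/cell; 72 h 37C; OneGlo luminescence after 5 min RT; norm. to buffer vs Salinomycin 10uM.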
LASV entry inh: inhibitors of Lassa virus binding or cell entry; Lassa virus pseudotype entry inhibition, cell reporter; Potency, µM (doses to about 37.9 µM), for inactives: at the top dose activity change, negative = inhibition, hits mostly inhibitors; hit rate 1.2% among 300,000; calls by dose curve; tested in HEK293 cells; further: potency means the concentration at half of the fitted maximal effect; nearly all actives have a fitted effect of over 50% in size
An asterisk follows results filed as active; ? = inconclusive; . = no result shown; + = active, no number; ! = not active in a repeat; [ ] = remark or other dose. On the % scale 0 is the no-effect control and ±100 the full control effect.

SMILES	Marburg entry inh	FMDV antiviral	HCMV antiviral	LASV entry inh
CCOC(=O)c1ccccc1NS(=O)(=O)c1ccc(OCC)cc1	?	-18%	-17	2.6µM*
Cc1cccc(C(=O)NC2CCN(S(=O)(=O)c3cccc(F)c3)CC2)c1	.	-9%	-60*	.
Cc1ccc(/C=C/c2nc3ccccc3n2S(=O)(=O)c2ccc(Br)cc2)cc1	.	-65%	-89*	?
CC(=O)Nc1ccc(S(=O)(=O)N2CCC(N3CCCC3)CC2)cc1	-2%	0%	?	8%
Cc1ccc(C2NC(=O)c3c(sc4c3CCN(C)C4)N2)s1 (stereo not drawn)	1%	.	-2	?
CC(C)C(=O)Nc1ccc(COc2ccccc2CN(Cc2ccccc2)C(=O)OC(C)(C)C)cc1	.	-15%	-74*	.
Cc1ccc(-c2cc(C(=O)N/N=C\c3cnn(C)c3C)c3ccccc3n2)cc1C	-24%	18%	-31	11µM*
CC(C)CC1c2[nH]c3ccccc3c2CCN1C(=O)c1cnccn1 (stereo not drawn)	2.8µM*	29%	2	?
COc1ccc(CCNC(=O)CC(=O)N/N=C/c2ccc(C(=O)O)cc2)cc1OC	-4%	12%	-12	-2%
O=C(Nc1noc2ccccc12)c1cccc(Cl)c1Cl	?	6%	216	?
Cc1csc(NC(=O)c2ccc(OCC3CCCO3)cc2)n1 (stereo not drawn)	4.5µM*	-68%	-13	3.5µM*
COc1cccc(/C=C2\SC(=S)N(CCC(=O)N3CCCCC3CCO)C2=O)c1 (stereo not drawn)	.	-5%	-98*	.
CCCN1CCN(C(=S)Nc2ccccc2C(F)(F)F)CC1	?	-19%	-83*	-19%
CCOC(=O)c1c(NC(=O)CSc2nnc(-c3c[nH]c4ccccc34)n2CCOC)sc2c1CCCCC2	?	?	-67*	23µM*
Brc1ccc(-c2ccc(/C=N/Nc3nc(N4CCOCC4)nc(N4CCOCC4)n3)o2)cc1	4µM*	?	?	-12%[46.1 µM]
CN1CCN(c2ccccc2NC(=O)c2cccc([N+](=O)[O-])c2)CC1	.	-3%	10	.
Cc1cccc(Nc2nc(NCc3ccco3)nc(N3CCOCC3)n2)c1	2.3µM*	-22%	82	?
c1ccc(CNc2nc(NCc3ccccc3)c3sccc3n2)cc1	.	0%	-80*	.
C[C@H](CO)N1C[C@H](C)[C@@H](CN(C)S(=O)(=O)c2cccs2)Oc2ccc(NC(=O)C3CC3)cc2C1=O	.	-14%	9	.
Cc1nn(-c2ccccc2)c(Cl)c1C1C(C#N)=C(N)Oc2n[nH]c(C)c21 (stereo not drawn)	27%	0%	-103*	-16%
CCCOc1ccc(C(=O)NNC(=S)NC(=O)CC)cc1	?	-11%	-62*	15µM*
CC(=O)c1sc(NC(=O)C=C(C)C)nc1C	1%	47%	-69*	8%
Oc1c(C(c2ccccn2)N2CCC(Cc3ccccc3)CC2)cc(Cl)c2cccnc12 (stereo not drawn)	?	22µM*	-90*	?
CC[n+]1c(/C=C/N(C)c2ccccc2)oc2ccccc21	?	?	-97*	?
COc1cccc2sc(N(Cc3cccnc3)C(=O)c3ccco3)nc12	.	-20%	-20	-14%[46.1 µM]
SMILES	Marburg entry inh	FMDV antiviral	HCMV antiviral	LASV entry inh
CCOC(=O)c1ccc(-n2c(CCC(=O)O)ccc2-c2cccs2)cc1	4%[46.1 µM]	-2%	-4	-17%
O=C(O)CSc1ccc2nnc(-c3cccnc3)n2n1	.	7%	0	.
COc1ccccc1-c1cc(C(=O)Nc2sc3c(c2C#N)CCC(C)C3)c2ccccc2n1 (stereo not drawn)	4%	-29%	14	-9%
Cc1cccc(NC(=O)CSc2nccn2-c2cccc(Cl)c2)c1C	.	-4%	-18	-23%[46.1 µM]
Cc1cccc(Cn2c(CN3CCC(C(=O)NCc4cccnc4)CC3)cc3ccccc32)c1	.	?	-13	-13%[46.1 µM]
COc1cccc(/C=C2/Sc3ccc(C(=O)NCCN4CCCCCC4)cc3NC2=O)c1	.	-4%	-70*	.
O=[N+]([O-])c1ccc2nc(-c3ccncc3)[nH]c2c1	.	49%	72	.
COCCNc1ncnc2c1ncn2[C@H]1CN(Cc2ccc(F)cc2)C[C@@H](CO)O1	.	0%	-4	.
CCC(Oc1cccc(Cl)c1)C(=O)N1CCCN(C)CC1 (stereo not drawn)	.	-15%	17	.
CCOc1ccc(Cl)cc1CSc1n[nH]c(CC)n1	-2%	-17%	-34	4%
CCOC(=O)/C=c1\s/c(=C\c2c(OCC)ccc3ccccc23)c(=O)n1CC(=O)NCC1CCCO1 (stereo not drawn)	?	-23%	26	?
OCCN1CCN(CC/C=C2/c3ccccc3Sc3ccc(C(F)(F)F)cc32)CC1	8.9µM*	-23%	-30	5.8µM*
CCOC(=O)c1ccc(NC(=O)COc2ccccc2CNCCc2ccccc2)cc1	.	-26%	-65*	.
COCCCNC(=O)c1ccc(C(=O)NCCCOC)cc1	12%	-3%	20	28%[14.3 µM]
COc1ccc(CN2CCOCC2)cc1Br	9%	31%	33	-9%
